Records with an inconclusive call do not appear. Active and inactive are the calls of the source. The call rests on the fitted dose curve; in most records, active means well fitted inhibition curve with a large enough effect; inconclusive means small, poorly fitted or top-dose-only effect; inactive means flat fitted curve, though single readings scatter.

This passage reports Potency and outcome results from PubChem BioAssay (NCATS).

What all share (assay): qHTS profiling for inhibitors of Plasmodium falciparum proliferation (AID 504749); further: nearly all actives have a fitted effect of over 60% in size
Holding throughout (details): P. falciparum in erythrocytes, SYBR Green DNA, 72 h; series mostly up to 28.7 µM
(In qHTS, concentration-response curves come from the screen itself.)

In one experiment the test system is CP297. An outline of the steps: (§1)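 Three-day growth assay of blood-stage parasites in erythrocytes (0.3% parasitemia, 2.5% hematocrit) at 37 C, 5% CO2, quantified by SYBR Green DNA staining after overnight detergent lysis.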
The test system of the next experiment is CP305. Summed up: as §1
The subject of the next experiment is CP315. Summed up:
as §1

A further experiment has as its system CP325. Summed up:
as §1

Another experiment deals with CP329. An outline of the steps:
as §1

A further experiment relates to CP335. An outline of the steps:
as §1

The test system of a further experiment is DFO2036. An outline of the steps: as §1
Another experiment deals with DIV14. An outline of the steps: as §1
The test system of a further experiment is DIV17. Summed up:
as §1

For the next experiment, the system named is DIV30. Summed up:
as §1

For a further experiment, the system named is Dd2. An outline of the steps:
as §1

The test system of another experiment is ECU. An outline of the steps:
as §1

In a further experiment the test system is FAB9. Summed up: as §1
The subject of the next experiment is GB4. An outline of the steps:
as §1

The next experiment has as its system HB3. An outline of the steps:
as §1

A further experiment concerns ICS. Summed up:
as §1

The test system of the next experiment is JCK. Summed up:
as §1

A further experiment has as its system N140. Summed up:
as §1

A further experiment deals with P93_24. An outline of the steps:
as §1

Another experiment has as its system P94_40. Summed up:
as §1
Potency means the concentration at half of the fitted maximal effect.

Consider `N=c1nc(N2CCCCC2)cc(N)n1O`, for which the Potency result in the experiment on CP297, in the experiment with CP305, in the experiment on CP315, with CP325, in the experiment with CP335 and with DFO2036 was “inactive” each time. Further, the Potency entry in the experiment with DIV14, with DIV17, in the experiment on DIV30, in the experiment with Dd2, in the experiment on ECU and in the experiment with FAB9 was “inactive” throughout. In addition, the Potency result with GB4, with HB3, in the experiment on ICS, in the experiment on JCK, in the experiment on N140 and in the experiment on P93_24 was “inactive” each time. For the same compound, the Potency entry in the experiment on P94_40 was “inactive”. For the same compound, in the experiment on CP329, the compound was called inactive.
For the compound `Nc1ccc(S(=O)(=O)Nc2ccnn2-c2ccccc2)cc1`, the Potency entry in the experiment on CP297, in the experiment on CP305, with CP315, in the experiment on CP325, in the experiment on CP335 and in the experiment with DFO2036 was “inactive” in each case. The Potency result in the experiment with DIV14, in the experiment with DIV17, in the experiment on DIV30, with Dd2, in the experiment with ECU and in the experiment with FAB9 was “inactive” in each case. Also, the Potency result in the experiment on GB4, in the experiment on HB3, in the experiment with ICS, in the experiment on JCK, in the experiment with N140 and with P93_24 was “inactive” in each case. Further, the Potency result with P94_40 was “inactive”. Further, the call in the experiment on CP329 was inactive.
On to `CCCc1nn(C)c2c(=O)[nH]c(-c3cc(S(=O)(=O)N4CCN(C)CC4)ccc3OCC)nc12`, for which the Potency result with CP297, in the experiment with CP305, with CP315, in the experiment on CP325, in the experiment with CP335 and in the experiment on DFO2036 was “inactive” each time. The Potency result in the experiment with DIV14, in the experiment on DIV17, in the experiment with Dd2, in the experiment on ECU, with FAB9 and in the experiment on GB4 was “inactive” in each case. The Potency result with HB3, in the experiment on JCK, with N140, in the experiment on P93_24 and in the experiment with P94_40 was “inactive” in each case. Moreover, in the experiment on CP329, the compound was called inactive. In the experiment with ICS, the Potency is 11.2 µM (active).
Take `NS(=O)(=O)c1cc2c(cc1Cl)NC=NS2(=O)=O`: the Potency entry in the experiment with CP297, with CP305, in the experiment with CP315, in the experiment on CP325, with CP335 and with DFO2036 was “inactive” each time. In addition, the Potency result in the experiment with DIV14, in the experiment with DIV17, with DIV30, in the experiment on Dd2, in the experiment on ECU and in the experiment with FAB9 was “inactive” throughout. In addition, the Potency result in the experiment on GB4, in the experiment with HB3, in the experiment with ICS, in the experiment on JCK, in the experiment with N140 and in the experiment on P93_24 was “inactive” throughout. For the same compound, the Potency result in the experiment with P94_40 is “inactive”. Also, the compound was called inactive in the experiment on CP329.
With `CC(C[N+](C)(C)C)OC(N)=O` (stereo unspecified), the Potency entry in the experiment with CP297, in the experiment with CP305, with CP315, in the experiment with CP325, in the experiment on CP335 and in the experiment on DFO2036 was “inactive” throughout. Moreover, the Potency entry in the experiment on DIV14, in the experiment on DIV17, in the experiment with DIV30, with Dd2, with ECU and in the experiment on FAB9 was “inactive” each time. Besides, the Potency result in the experiment on GB4, in the experiment on HB3, in the experiment on ICS, in the experiment with JCK, in the experiment on N140 and in the experiment on P93_24 was “inactive” each time. In addition, the Potency result with P94_40 is “inactive”. For the same compound, the outcome in the experiment with CP329 was inactive.
Take `O=c1n(CCCN2CCN(c3cccc(Cl)c3)CC2)nc2ccccn12`: the Potency entry in the experiment on CP297, in the experiment on CP305, in the experiment with CP315, with CP325, in the experiment with CP335 and in the experiment on DFO2036 was “inactive” each time. In addition, the Potency result in the experiment with DIV14, in the experiment on DIV17, in the experiment with DIV30, in the experiment on Dd2, in the experiment with ECU and in the experiment on FAB9 was “inactive” throughout. Further, the Potency result with GB4, in the experiment on HB3, in the experiment on ICS, in the experiment on JCK, with N140 and in the experiment with P93_24 was “inactive” throughout. The Potency result in the experiment on P94_40 is “inactive”. The call with CP329 was inactive.
`CCc1ccc(CCOc2ccc(CC3SC(=O)NC3=O)cc2)nc1` (stereo unspecified): the Potency entry in the experiment with CP297, with CP305, in the experiment with CP315, with CP325, in the experiment on CP335 and with DFO2036 was “inactive” in each case. Moreover, the Potency entry in the experiment on DIV14, with DIV17, in the experiment with DIV30, with Dd2, in the experiment on ECU and with FAB9 was “inactive” each time. Moreover, the Potency result in the experiment on GB4, in the experiment on HB3, in the experiment with ICS, with JCK, in the experiment on N140 and in the experiment on P93_24 was “inactive” in each case. Also, the Potency entry in the experiment with P94_40 was “inactive”. In the experiment with CP329, the call was inactive.
In the case of `CC(=O)Oc1ccccc1C(=O)O`, the Potency result in the experiment on CP297, with CP305, in the experiment on CP315, with CP325, with CP335 and in the experiment with DFO2036 was “inactive” throughout. Besides, the Potency result in the experiment with DIV14, with DIV17, in the experiment with DIV30, in the experiment on Dd2, in the experiment with ECU and in the experiment on FAB9 was “inactive” throughout. Besides, the Potency result in the experiment with GB4, with HB3, in the experiment on ICS, in the experiment with JCK, in the experiment with N140 and in the experiment with P93_24 was “inactive” in each case. Further, the Potency entry in the experiment with P94_40 was “inactive”. Also, the outcome with CP329 was inactive.
Regarding `NNCCc1ccccc1`, the Potency entry in the experiment on CP297, with CP305, with CP315, with CP325, with CP335 and in the experiment with DFO2036 was “inactive” each time. In addition, the Potency entry with DIV14, in the experiment with DIV17, with DIV30, in the experiment with Dd2, with ECU and in the experiment on FAB9 was “inactive” throughout. Besides, the Potency entry with GB4, in the experiment on HB3, with JCK, with N140 and in the experiment with P93_24 was “inactive” throughout. In the experiment on CP329, the outcome was inactive.
On to `NCCc1ccc(O)c(O)c1`, for which the Potency entry in the experiment on CP297, with CP305, in the experiment on CP315, in the experiment on CP325, in the experiment with CP335 and with DFO2036 was “inactive” in each case. In addition, the Potency result in the experiment on DIV14, in the experiment with DIV17, in the experiment with DIV30, in the experiment with Dd2, in the experiment on ECU and with FAB9 was “inactive” each time. Also, the Potency result in the experiment on GB4, in the experiment on HB3, in the experiment with ICS, in the experiment on JCK, with P93_24 and in the experiment with P94_40 was “inactive” throughout. Besides, in the experiment with CP329, the compound was classed as inactive.
